Results filed as inconclusive are left out. Entries that show only a call come without a potency. Values without a mark were called inactive. Activity calls are given as the source filed them. Calls come from the whole dose curve; as a rule, active = well fitted curve in the direction sought with a large enough effect; inconclusive = small, poorly fitted or top-dose-only effect, or another doubt; inactive = no such curve, though single readings can be large; an effect the other way counts as inactive or inconclusive.
What was measured:
[1] = target: Rap guanine nucleotide exchange factor 3 (Homo sapiens) (UniProt O95398); experiment: Confirmatory qHTS for antagonist of cAMP-regulated guanine nucleotide exchange factor 3 (EPAC1) (AID 1645880); conditions: EPAC1 Rap1B-BODIPY-GDP exchange, fluorescence; series mostly up to 115 µM; note: nearly all actives have a fitted effect of over 55% in size; note: potency is the fitted concentration of half-maximal effect
Rap guanine nucleotide exchange factor 3 (Homo sapiens), sequence (O95398 whole entry, looked up): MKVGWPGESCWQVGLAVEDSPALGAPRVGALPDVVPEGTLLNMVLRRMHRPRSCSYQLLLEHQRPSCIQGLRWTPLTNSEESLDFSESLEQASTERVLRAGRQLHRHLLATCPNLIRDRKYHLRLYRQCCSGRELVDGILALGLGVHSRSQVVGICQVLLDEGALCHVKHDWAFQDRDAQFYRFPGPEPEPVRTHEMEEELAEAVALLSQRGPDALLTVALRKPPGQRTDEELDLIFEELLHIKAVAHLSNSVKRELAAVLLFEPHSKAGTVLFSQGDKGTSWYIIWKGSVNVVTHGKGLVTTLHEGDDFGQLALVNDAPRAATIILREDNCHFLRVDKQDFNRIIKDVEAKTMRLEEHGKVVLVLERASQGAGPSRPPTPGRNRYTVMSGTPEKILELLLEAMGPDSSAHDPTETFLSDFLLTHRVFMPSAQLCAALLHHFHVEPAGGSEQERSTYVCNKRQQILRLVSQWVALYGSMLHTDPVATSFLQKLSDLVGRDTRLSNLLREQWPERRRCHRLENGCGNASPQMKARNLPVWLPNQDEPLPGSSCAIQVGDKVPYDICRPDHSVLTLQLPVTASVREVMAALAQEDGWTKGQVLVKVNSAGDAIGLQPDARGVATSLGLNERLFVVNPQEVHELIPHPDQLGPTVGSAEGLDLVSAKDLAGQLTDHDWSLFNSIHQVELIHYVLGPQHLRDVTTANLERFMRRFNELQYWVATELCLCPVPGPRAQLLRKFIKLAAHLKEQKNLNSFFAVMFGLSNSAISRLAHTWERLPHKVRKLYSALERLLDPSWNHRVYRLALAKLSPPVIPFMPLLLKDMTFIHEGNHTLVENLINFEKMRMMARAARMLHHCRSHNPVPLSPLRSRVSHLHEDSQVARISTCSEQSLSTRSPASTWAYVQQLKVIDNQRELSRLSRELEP
Procedure, shortened: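 Nucleotide exchange uses 100 nM EPAC1, 250 nM RAP1B-BODIPY-GDP and 50 uM GDP, with compounds in a concentration-titration series. After 5 min at room temperature, fluorescence (480 nm ex/540 nm em) is read every 5 min for 30 min. Data are normalized to control ATA and DMSO.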

[2] = target: Rap guanine nucleotide exchange factor 3 (Homo sapiens) (UniProt O95398); experiment: Confirmatory qHTS for agonist of cAMP-regulated guanine nucleotide exchange factor 3 (EPAC1) (AID 1645881); conditions: EPAC1 Rap1B BODIPY-GDP exchange fluorescence; series mostly up to 154 µM;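 note: EPAC1 catalysed release of BODIPY-GDP from Rap1B seen as fluorescence loss; nearly all actives have a fitted effect of over 75% in size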
[3] = target: Rap guanine nucleotide exchange factor 4 (Homo sapiens) (UniProt Q8WZA2); experiment: Confirmatory qHTS for agonist of cAMP-regulated guanine nucleotide exchange factor 4 (EPAC2) (AID 1645884); conditions: EPAC2 GEF activity, Rap1B-BODIPY-GDP fluorescence; series mostly up to 154 µM;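 note: nucleotide exchange releases bodipy-GDP from Rap1 and this lowers its fluorescence; nearly all actives have a fitted effect of over 65% in size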
Rap guanine nucleotide exchange factor 4 (Homo sapiens), sequence (Q8WZA2 whole entry, looked up): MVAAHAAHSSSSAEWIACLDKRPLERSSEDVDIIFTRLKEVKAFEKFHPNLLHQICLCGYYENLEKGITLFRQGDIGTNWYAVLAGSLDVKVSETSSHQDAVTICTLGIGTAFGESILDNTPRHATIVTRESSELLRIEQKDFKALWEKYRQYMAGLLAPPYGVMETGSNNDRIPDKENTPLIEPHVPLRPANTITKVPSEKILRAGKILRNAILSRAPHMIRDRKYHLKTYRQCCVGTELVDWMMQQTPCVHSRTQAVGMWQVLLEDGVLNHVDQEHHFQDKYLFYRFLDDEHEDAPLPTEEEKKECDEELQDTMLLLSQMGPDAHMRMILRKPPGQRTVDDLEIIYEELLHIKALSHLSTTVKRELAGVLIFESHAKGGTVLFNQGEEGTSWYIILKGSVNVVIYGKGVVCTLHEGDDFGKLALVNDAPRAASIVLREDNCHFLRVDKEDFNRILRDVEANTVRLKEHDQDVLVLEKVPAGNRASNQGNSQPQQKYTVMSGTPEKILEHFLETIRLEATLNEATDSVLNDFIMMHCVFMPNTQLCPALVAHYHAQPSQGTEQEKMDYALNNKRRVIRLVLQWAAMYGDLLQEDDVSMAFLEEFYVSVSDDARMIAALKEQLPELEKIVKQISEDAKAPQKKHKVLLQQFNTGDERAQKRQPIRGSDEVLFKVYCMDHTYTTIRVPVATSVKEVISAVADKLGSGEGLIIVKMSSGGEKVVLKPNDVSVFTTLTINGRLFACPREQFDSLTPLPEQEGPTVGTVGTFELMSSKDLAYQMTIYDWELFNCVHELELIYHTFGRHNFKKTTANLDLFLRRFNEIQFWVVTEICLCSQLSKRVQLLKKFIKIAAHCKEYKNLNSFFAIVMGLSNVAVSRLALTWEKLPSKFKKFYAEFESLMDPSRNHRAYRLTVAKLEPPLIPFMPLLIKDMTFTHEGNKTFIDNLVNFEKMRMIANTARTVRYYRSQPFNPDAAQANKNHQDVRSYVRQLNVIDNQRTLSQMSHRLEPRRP

[4] = target: Rap guanine nucleotide exchange factor 4 (Homo sapiens) (UniProt Q8WZA2); experiment: Confirmatory qHTS for antagonist of cAMP-regulated guanine nucleotide exchange factor 4 (EPAC2) (AID 1645885); conditions: EPAC2 Rap1B-BODIPY-GDP exchange fluorescence, biochemical; series mostly up to 12.7 µM; note: nearly all actives have a fitted effect of over 25% in size; note: potency is the fitted concentration of half-maximal effect
[5] = target: Rap guanine nucleotide exchange factor 3 (Homo sapiens) (UniProt O95398); experiment: Counterscreen qHTS for antagonist of cAMP-regulated guanine nucleotide exchange factor 3 (EPAC1) (AID 1645888); conditions: Rap1B-BODIPY-GDP nucleotide exchange, fluorescence; series mostly up to 154 µM;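 note: fluorescence loss as bound BODIPY-GDP is released from Rap1B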
Procedure, shortened: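 Measured: fluorescence of BODIPY-GDP bound to Rap1B, which falls as exchange proceeds. Conditions include 50 uM competing GDP, 5 and 30 min reads, and a later cAMP challenge for antagonist detection.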

Cc1cccc(N=C2NC(=O)/C(=C/C=C/c3ccco3)S2)c1C
Potency [1]: 9.53 µM (active) | Potency [2]: inactive | Potency [3]: inactive | Potency [4]: inactive | Potency [5]: inactive

COc1cc(Nc2nc(SCc3cccc(Cl)c3)nc3ccccc23)cc(OC)c1
Potency [1]: inactive | Potency [2]: inactive | Potency [3]: inactive | Potency [4]: 0.151 µM (active) | Potency [5]: inactive

O=C1C=CC(=O)c2c(O)c(N3CCN(CCOCCO)CC3)c(Br)c(O)c21
Potency [1]: 9.53 µM (active) | Potency [2]: inactive | Potency [3]: inactive | Potency [4]: inactive | Potency [5]: inactive

Cc1ccc2nc(-c3ccccc3)c(Cc3ccccn3)n2c1
Potency [1]: inactive | Potency [2]: inactive | Potency [3]: inactive | Potency [4]: inactive | Potency [5]: inactive

CC1CN(C(=O)CCC(=O)NCc2cccc(Cl)c2)c2ccccc2S1 (stereo not given)
Potency [1]: inactive | Potency [2]: inactive | Potency [3]: inactive | Potency [4]: inactive | Potency [5]: inactive

O=C(O)c1cc(N/N=C/c2ccncc2)ccc1Cl
Potency [1]: inactive | Potency [2]: inactive | activation [3]: 1.56% [at 17.1 µM, percent relative to cAMP agonist control] | Potency [4]: inactive | activity change, negative = inhibition [5]: -14% [at 30.8 µM]

COc1ccccc1C(=O)Nc1ccccc1C(=O)OCc1cc(=O)n2c(C)csc2n1
Potency [1]: inactive | Potency [2]: inactive | Potency [3]: inactive | Potency [4]: inactive | Potency [5]: inactive

CCOC(=O)CSc1ccc2nnc(-c3ccccc3)n2n1
Potency [1]: inactive | Potency [2]: inactive | activation [3]: 7.87% [at 17.1 µM, percent relative to cAMP agonist control] | Potency [4]: inactive | activity change, negative = inhibition [5]: -6.6% [at 30.8 µM]

CS(=O)(=O)c1ccc2c(c1)sc1nc(=O)c(/C=C3/C=CC(=O)C(O)=C3)c(N)n12
Potency [1]: 3.38 µM (active) | Potency [2]: inactive | Potency [3]: inactive | Potency [4]: inactive | Potency [5]: inactive

CC(/C=C1\SC(=S)N(NS(=O)(=O)c2ccc(C)cc2)C1=O)=C\c1ccccc1
Potency [1]: 26.9 µM (active) | Potency [2]: inactive | Potency [3]: inactive | Potency [4]: 47.8 µM (active) | Potency [5]: inactive

O=C(Nc1cccc(Cl)c1)C1CCCN(C2=NS(=O)(=O)c3ccccc32)C1 (stereo not given)
Potency [1]: inactive | Potency [2]: inactive | Potency [3]: inactive | Potency [4]: inactive | Potency [5]: inactive

O=C(N/N=C\c1cc([N+](=O)[O-])ccc1N1CCCC1)c1ccccn1
Potency [1]: inactive | Potency [2]: inactive | activation [3]: 3.56% [at 17.1 µM, percent relative to cAMP agonist control] | Potency [4]: inactive | activity change, negative = inhibition [5]: -14.6% [at 30.8 µM]

CCOC(=O)C(C)n1cnc2c(nnn2-c2cccc(Cl)c2)c1=O (stereo not given)
Potency [1]: inactive | Potency [2]: inactive | activation [3]: 0% [at 17.1 µM, percent relative to cAMP agonist control] | Potency [4]: inactive | activity change, negative = inhibition [5]: -28.5% [at 30.8 µM]

Cc1ccc(NC(=O)c2ccc(S(=O)(=O)N3CCCCCC3)cc2)nc1
Potency [1]: inactive | Potency [2]: inactive | activation [3]: 5.15% [at 17.1 µM, percent relative to cAMP agonist control] | Potency [4]: inactive | activity change, negative = inhibition [5]: -5.55% [at 30.8 µM]

CCc1cccc(C)c1Nc1c(-c2cccs2)nc2ncccn12
Potency [1]: inactive | Potency [2]: inactive | Potency [3]: inactive | Potency [4]: inactive | Potency [5]: inactive

C=CCn1c(C)cc(C(=O)Cn2ncc(Cl)c(Cl)c2=O)c1C
Potency [1]: 37.9 µM (active) | Potency [2]: inactive | Potency [3]: inactive | Potency [4]: inactive | Potency [5]: inactive

CSCCC(NC(=O)c1ccc(Cl)cc1)C(=O)OCC(=O)N1CCCC1=O (stereo not given)
Potency [1]: inactive | Potency [2]: inactive | activation [3]: 10.4% [at 17.1 µM, percent relative to cAMP agonist control] | Potency [4]: inactive | activity change, negative = inhibition [5]: 5.02% [at 30.8 µM]

COc1ccc(Cl)cc1N1C(=O)C2CCCN2C1c1ccccc1F (stereo not given)
Potency [1]: inactive | Potency [2]: inactive | Potency [3]: inactive | Potency [4]: inactive | Potency [5]: inactive

CN1OC[C@@H]2CN(C(=O)CCc3ccccc3)[C@H](c3cccc(-c4ccc(C#N)cc4)c3)C[C@@H]21
Potency [1]: inactive | Potency [2]: inactive | Potency [3]: inactive | Potency [4]: inactive | Potency [5]: inactive

COc1cc2cnc(-c3ccccc3)c(C(=O)c3ccc(F)cc3)c2cc1OC
Potency [1]: inactive | Potency [2]: inactive | activation [3]: 4.26% [at 17.1 µM, percent relative to cAMP agonist control] | Potency [4]: inactive | activity change, negative = inhibition [5]: -6.2% [at 30.8 µM]

O=C(COC(=O)CSc1ccc([N+](=O)[O-])cc1)NCc1cccs1
Potency [1]: inactive | Potency [2]: inactive | Potency [3]: inactive | Potency [4]: inactive | Potency [5]: inactive

COCCn1c(SCC(=O)Nc2ccc3c(c2)CCC3)nc2ccccc2c1=O
Potency [1]: inactive | Potency [2]: inactive | activation [3]: -0.521% [at 17.1 µM, percent relative to cAMP agonist control] | Potency [4]: inactive | activity change, negative = inhibition [5]: -10.3% [at 30.8 µM]

CCOc1c(Cl)cc(Cl)cc1CNCCSc1nnnn1C
Potency [1]: inactive | Potency [2]: inactive | Potency [3]: inactive | Potency [4]: inactive | Potency [5]: inactive

CCn1c(C)nc2cc(C(=O)N/N=C(\C)c3ccccc3O)ccc21
Potency [1]: 7.08 µM (active) | Potency [2]: inactive | activation [3]: 0.106% [at 17.1 µM, percent relative to cAMP agonist control] | Potency [4]: inactive | activity change, negative = inhibition [5]: -28% [at 30.8 µM]

CCN(CC(=O)Nc1ccc(NC(C)=O)cc1)CC(=O)Nc1ccc(F)c(Cl)c1
Potency [1]: inactive | Potency [2]: inactive | activation [3]: 5.14% [at 17.1 µM, percent relative to cAMP agonist control] | Potency [4]: inactive | activity change, negative = inhibition [5]: 3.51% [at 30.8 µM]

O=C1OC(c2ccccc2)/C(=C(/O)c2ccccc2)C1=O (stereo not given)
Potency [1]: inactive | Potency [2]: inactive | activation [3]: 9.85% [at 17.1 µM, percent relative to cAMP agonist control] | Potency [4]: inactive | activity change, negative = inhibition [5]: -5.63% [at 30.8 µM]

COc1ccc(C2NC(=O)N(C)C3=C2C(=O)N(c2cccc(Cl)c2)C3)cc1 (stereo not given)
Potency [1]: inactive | Potency [2]: inactive | Potency [3]: inactive | Potency [4]: inactive | Potency [5]: inactive

Reference: PubChem BioAssay (NCATS)
